# About 14,000 (4.5%) of roughly 310,000 compounds showed an effect of 50% or more. The effect is printed as a negative number. This is one part of a sample in which strong results are shown more often than they occur.
# Biological target: human ether-à-go-go-related gene (hERG) potassium channel (human, UniProt Q12809)
# Test: primary screen, population patch clamp on CHO cells stably expressing hERG; higher = less effect of the substance
# 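Further: peak tail current of the secondary pulse compared with the same well before compound.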
# human ether-à-go-go-related gene (hERG) potassium channel, sequence (Q12809 whole entry, looked up): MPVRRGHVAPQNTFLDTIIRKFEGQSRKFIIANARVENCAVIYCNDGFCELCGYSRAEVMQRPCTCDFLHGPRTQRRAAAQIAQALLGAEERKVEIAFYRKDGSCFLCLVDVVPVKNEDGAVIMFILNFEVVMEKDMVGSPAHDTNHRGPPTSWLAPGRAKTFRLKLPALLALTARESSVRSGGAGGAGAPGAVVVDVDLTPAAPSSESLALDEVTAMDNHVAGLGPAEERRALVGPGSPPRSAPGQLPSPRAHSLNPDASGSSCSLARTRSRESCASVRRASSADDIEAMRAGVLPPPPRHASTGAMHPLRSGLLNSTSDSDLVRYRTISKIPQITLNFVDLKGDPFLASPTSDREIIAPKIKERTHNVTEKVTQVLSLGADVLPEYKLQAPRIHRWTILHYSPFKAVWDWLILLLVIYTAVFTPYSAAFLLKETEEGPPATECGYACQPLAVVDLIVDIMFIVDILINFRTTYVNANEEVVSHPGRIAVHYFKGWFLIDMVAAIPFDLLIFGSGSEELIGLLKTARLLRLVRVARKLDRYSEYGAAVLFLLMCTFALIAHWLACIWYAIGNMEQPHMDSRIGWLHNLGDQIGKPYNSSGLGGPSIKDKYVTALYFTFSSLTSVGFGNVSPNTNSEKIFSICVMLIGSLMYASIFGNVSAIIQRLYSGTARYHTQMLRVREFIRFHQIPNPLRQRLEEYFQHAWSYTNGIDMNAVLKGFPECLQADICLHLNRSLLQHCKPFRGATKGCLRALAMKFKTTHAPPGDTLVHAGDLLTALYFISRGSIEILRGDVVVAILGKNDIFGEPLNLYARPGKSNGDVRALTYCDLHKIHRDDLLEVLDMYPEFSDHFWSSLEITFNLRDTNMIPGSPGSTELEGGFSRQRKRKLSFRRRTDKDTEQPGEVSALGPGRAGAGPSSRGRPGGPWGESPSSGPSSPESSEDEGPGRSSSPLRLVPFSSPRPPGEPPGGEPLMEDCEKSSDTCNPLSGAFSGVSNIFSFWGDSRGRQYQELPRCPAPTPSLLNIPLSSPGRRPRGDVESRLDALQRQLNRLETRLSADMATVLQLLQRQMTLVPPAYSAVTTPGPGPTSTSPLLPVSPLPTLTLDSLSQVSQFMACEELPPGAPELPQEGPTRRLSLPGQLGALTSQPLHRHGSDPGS
row,SMILES,"hERG current change (%, negative = inhibition) at 10uM [%]"
1,O=C(N[C@@H](c1ccccc1)[C@@H]1C[C@H]1C(=O)O)OCc1ccccc1,15.1
2,O=C(Cn1ccc2ccccc2c1=O)N1CCN(Cc2ccc3c(c2)OCO3)CC1,-14.8
3,COc1ccccc1NC(=O)CC1CCCC1,15.4
4,Cc1cccc(CNc2ccc(C(CC(N)=O)NC(=O)Cc3cccc4ccccc34)cc2[N+](=O)[O-])c1 (stereo not shown),7.02
5,Cc1c(NC=C(C#N)C#N)c(=O)n(-c2ccccc2)n1C,35.5
6,C/C(=N\NC(=O)COc1ccc(C)cc1C(C)C)c1ccc(-n2ccnc2)cc1,-33.4
7,O=C(NC1CC2CCCC(C1)N2C(=O)NC1CCCCC1)c1ccc(F)cc1 (stereo not shown),4.98
8,CCOC(=O)c1c(C)n(C)c2ccc(OC(C)C(=O)OC)cc12 (stereo not shown),-10
9,S=c1[nH]nc(-c2ccc3ccccc3n2)o1,17.2
10,CN1CCN(C(=O)CCc2nc3ccccc3c(=O)[nH]2)CC1,21.9
11,Cc1cc(Cl)ccc1OCCCC(=O)N1CCOCC1,-25
12,C=C(C)CC1(NC(C)c2ccccc2)CCCCC1 (stereo not shown),4
13,O=[N+]([O-])c1ccc(N2CCCCC2)cc1,-16.5
14,Cc1ccc2cccc(S(=O)(=O)Nc3c(C)n(C)n(-c4ccccc4)c3=O)c2n1,-0.878
15,COc1cccc(CC2(CO)CCCN(Cc3nc(-c4cccs4)oc3C)C2)c1 (stereo not shown),-64.5
16,Br.Cc1ccc(Cn2c(=N)n(CC(=O)c3ccccc3)c3ccccc32)cc1,-72.2
17,COc1ccc(CNC(=O)c2nn(C)c3c2CS(=O)(=O)c2ccccc2-3)cc1,-24.5
18,COc1ccc(NC(=O)c2cc(S(=O)(=O)NCC3COc4ccccc4O3)ccc2F)cc1 (stereo not shown),-19.1
19,Cc1ccc(C(CNS(=O)(=O)c2ccc(C)cc2)N2CCN(C)CC2)cc1 (stereo not shown),-62.8
20,N#Cc1nc(COc2ccccc2)oc1NCCN1CCOCC1,-11.3
21,Cc1nc2ccc(Cl)cc2c(=O)n1-c1cccc(Cl)c1,3.78
22,COc1ccc(-c2coc3cc(O)ccc3c2=O)cc1,-5.05

row,SMILES,"hERG current change (%, negative = inhibition) at 10uM [%]"
1,Cc1cccc(Nc2nc(NCc3ccco3)c3ccccc3n2)c1.Cl,-12.2
2,C=C(C)CN1CCN(S(=O)(=O)c2ccc(C)c(N(C)S(=O)(=O)c3ccc(C)cc3)c2C)CC1,-2.33
3,COc1cc2[nH]c(=O)n(Cc3ccc(C(=O)N4CCC(N5CCCCC5)CC4)cc3)c(=O)c2cc1OC,12.3
4,COCCNC(=O)c1cc2c(-c3ccccc3F)nn(C)c2s1,-6.2
5,O=C(CN1CCOCC1)N/N=C/C=C/c1ccccc1,-26.3
6,CCOC(=O)Cc1cc(=O)n2[nH]c(-c3ccc(Cl)cc3)cc2n1,-20.4
7,O=C(Nc1ccccc1F)c1ccc(CN2CCN(c3ccccc3)CC2)cc1,-70.7
8,COc1ccc(NC(=O)c2cn(CCC#N)nc2-c2ccccc2)cc1,-7.59
9,O=C(CSc1ncccc1C(=O)O)c1ccccc1,6.47
10,O=C1c2cccc3cccc(c23)C(=O)N1CCN1CCN(C(=S)Nc2ccc(Cl)cc2)CC1,16.4
11,Cc1cc(C)c(Nc2cc(S(=O)(=O)[O-])c(N)c3c2C(=O)c2ccccc2C3=O)c(C)c1.[Na+],12
12,Cc1c(C)n(C)c2ccc(C(=O)NCCCN3CCCCC3)cc12,-17.2
13,S=C(NCc1cccs1)Nc1ccccc1Cl,9.58
14,COc1ccc2oc(C(=O)OCC(=O)N3CCCC(C)C3)c(C)c2c1 (stereo not shown),-39.4
15,Cn1c(C(=O)N2CCCC(C(=O)NCc3cccs3)C2)cc2sccc21 (stereo not shown),-16.1
16,Brc1ccccc1-c1nnc(COc2ncnc3ccccc23)o1,-8.52
17,C=CCn1c(-c2cccc(OC)c2OC)n[nH]c1=S,-24.3
18,Cc1ccc(S(=O)(=O)Nc2ccc(-c3nc4ccc(C)cc4s3)cc2)cc1,2.32
19,CCC1(c2ccc(C)cc2)NC(=O)N(CC(=O)Nc2cccc(S(=O)(=O)N3CCCC3)c2)C1=O (stereo not shown),0.0785
20,CC(C)(C)c1ccc(C(=O)Cn2cnnc2C#N)cc1,3.7
21,O=C1CCc2cc(S(=O)(=O)N3CCC(C(=O)NC4CCCCCCC4)CC3)ccc2N1,10.8
22,Nc1c(C(=O)NCCN2CCOCC2)c2nc3ccccc3nc2n1CCc1ccccc1F,-27.2

row,SMILES,"hERG current change (%, negative = inhibition) at 10uM [%]"
1,N#Cc1cnc(Nc2ccc(F)cc2)nc1N,-2.18
2,Cc1nn(-c2ccccc2)c(C)c1NC(=O)COc1ccc(C#N)cc1,-36.9
3,CN(Cc1cn(-c2ccccc2)nc1-c1ccc2c(c1)OCO2)Cc1nccn1C,-16.1
4,NC(N)=Nc1nc(-c2ccccc2)c2ccccc2n1,-40.1
5,COc1ccc(CCNC(=O)CS(=O)(=O)Cc2nc(-c3ccccc3Cl)oc2C)cc1OC,-3.23
6,CN(C)CCCN(C(=O)c1ccco1)c1nc2c(F)cccc2s1.Cl,-73.2
7,COc1ccc(-c2cc(C)no2)cc1S(=O)(=O)NCCCN(C)Cc1ccccc1,-29.9
8,Cc1ccc(S(=O)(=O)N2CCCCC2)c2nsnc12,-54.9
9,COc1ccc(C2Nc3ccccc3C(=O)N2O)cc1CN1CCOCC1 (stereo not shown),-2.72
10,COc1ccc(Nc2nnc(-c3ccc(O)cc3)c3ccccc23)cc1,-64.8
11,COC(=O)c1ccc(CN2C(=O)c3ccccc3C2=O)cc1,8.01
12,COc1ccc(C(=O)N2CCc3cc(OC)c(OC)cc3C2c2ccc(OC)c(OC)c2)cc1 (stereo not shown),-12
13,CCN1CCN(c2nc3ccccc3n3cnnc23)CC1,-14.8
14,Cc1nc2c(-c3ccc(F)cc3)c(C)nn2c(C)c1CCC(=O)NCc1ccco1,-19.9
15,C=C(C)Cn1c(=O)c2c(nc3n2CC(C)CN3Cc2ccccc2)n(C)c1=O (stereo not shown),-65.6
16,Cc1c(C=C2C(=O)N(C)C(=S)N(C)C2=O)c2ccccc2n1CC(=O)NCC1CCCO1 (stereo not shown),4.95
17,CC(C)C(NC(=O)COc1ccc2ccccc2c1)C(=O)N/N=C/C=C/c1ccccc1 (stereo not shown),14.8
18,COc1ccccc1C(CNC(=O)c1cc(S(=O)(=O)N2CCOCC2)ccc1C)N1CCCC1 (stereo not shown),2.53
19,Cc1cccc(NC(=O)CN2CCC(C(=O)c3ccc4c(c3)OCCO4)CC2)c1,-54.2
20,O=C(c1ccc(F)cc1)N1CCC(N2CCOCC2)CC1,-5.45
21,CCn1c(SCC(=O)Nc2cccc(S(=O)(=O)N(C)c3ccccc3)c2)nnc1C1CC1,-44.1
22,COc1ccc(Cn2nnnc2C(c2cc3ccc(OC)cc3[nH]c2=O)N2CCCCCC2)cc1 (stereo not shown),-13.6

row,SMILES,"hERG current change (%, negative = inhibition) at 10uM [%]"
1,Cc1c(C(=O)NCc2ccccc2CN2CCCC2)oc2ccc(F)cc12,-74
2,CCOC(=O)N1CCN(C(=O)c2ccc(S(=O)(=O)NCc3ccco3)cc2)CC1,-2
3,Cc1ccc(C(=O)N2CCC(C(=O)Nc3cccc([N+](=O)[O-])c3)CC2)cc1,-80.1
4,C/C=C(\C)C(=O)NCCN1C2=NC[C@@H](C)N2C[C@@H]1Cc1ccc(OC)cc1,0.0958
5,O=C(CN1CCN(C(C(=O)Nc2ccc(Cl)cc2C(F)(F)F)c2ccccc2)CC1)NC1CC1 (stereo not shown),-70.2
6,CCN(CC(=O)NCc1ccco1)S(=O)(=O)c1ccc(OC)cc1,3.31
7,COc1ccc(CN2CCC(n3nccc3NC(=O)c3cccc(F)c3)CC2)cc1O,-80.4
8,Cc1ccc(CNC(=O)CNC(=S)N(Cc2ccccc2)Cc2cccnc2)cc1,-19.8
9,COc1ccc(C(=O)N=c2sc3c(C)ccc(OC)c3n2C)cc1OC,7.38
10,CCOc1ccc(C(=O)N2CCN(c3ccccc3)CC2)cc1,-36.3
11,COc1cc2c(cc1OC)-c1c(OC)c(OC)c(OC)c3ccnc(c13)C2=O,-53.8
12,Cc1ccc(Nc2nnc(SCc3ccccc3)s2)cc1,11.9
13,O=C(Cn1c(=O)n(CCC(=O)N2CCCCC2)c(=O)c2sccc21)NCc1ccccc1,5.68
14,O=C(CN1C(=O)CSc2ncccc21)Nc1cccc(Cl)c1,-25.4
15,O=C(O)c1ccccc1S(=O)(=O)NCC(O)COC1CCCCC1 (stereo not shown),-2.65
16,CCN1C(=O)c2cccc3c(NC(=O)c4ccc(OC)c(OC)c4)ccc1c23,-68.3
17,Cc1cccc(OCC(=O)Nc2ccc3oc(=O)ccc3c2)c1,8.55
18,CCNC(=O)Nn1c(-c2ccccc2)nc2ccccc2c1=O,22.9
19,O=C(CNC(=O)c1ccccc1)NCc1nc2ccccc2[nH]1,3.76
20,COc1cccc2c1OCC(C(=O)OCc1cccnc1)=C2,-17.4
21,O=C(CN1CCCC1)Nc1sc2c(c1C(=O)Nc1ccc(Br)cc1)CCC2,-1.29
22,CCN(CC(=O)NCc1cccs1)C(=O)c1ccc(NS(=O)(=O)c2cccc([N+](=O)[O-])c2)cc1,-19.7

# From PMC4336329 (PLoS ONE, 2015)
